Source: the supplement of paper PMC6555819

Columns and labels:
Assay in all cases: PBM binding z-score (relative to random genomic background probes); higher = stronger binding; sequences stand for … in GC…GCGATTGACAGCGTAGAATGAAGG
[1] = test system: FXR:RXRa (NR concentration 270 nM, RXRa partner concentration 90 nM)
Outline: (§1)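 Scanned fluorescence from custom Agilent 4×180K protein-binding microarrays was regression-normalized. Binding z-scores use random background probes as reference. Ligand-free nuclear receptor dimers were incubated on the arrays for 1 h and detected with antibodies against each partner (one per run).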

[2] = test system: LXRa:RXRa (NR concentration 270 nM, RXRa partner concentration 90 nM)
Outline: as §1

[3] = test system: LXRa homodimer (NR concentration 270 nM)
Outline: as §1

[4] = test system: LXRb:RXRa (NR concentration 270 nM, RXRa partner concentration 90 nM)
Outline: as §1

[5] = test system: LXRb homodimer (NR concentration 270 nM)
Outline: as §1

[6] = test system: PPARa:RXRa (NR concentration 270 nM, RXRa partner concentration 90 nM)
Outline: as §1

[7] = test system: PPARg:RXRa (NR concentration 180 nM, RXRa partner concentration 90 nM)
Outline: as §1

[8] = test system: PPARg:RXRa 270nM:90nM, anti-RXR (NR concentration 270 nM, RXRa partner concentration 90 nM)
Outline: as §1

[9] = test system: PPARg:RXRa 30nM:10nM, anti-RXR (NR concentration 30 nM, RXRa partner concentration 10 nM)
Outline: as §1

[10] = test system: PPARg:RXRa 90nM:30nM, anti-RXR (NR concentration 90 nM, RXRa partner concentration 30 nM)
Outline: as §1

Sequence | PBM binding z-score [1] | PBM binding z-score [2] | PBM binding z-score [3] | PBM binding z-score [4] | PBM binding z-score [5] | PBM binding z-score [6] | PBM binding z-score [7] | PBM binding z-score [8] | PBM binding z-score [9] | PBM binding z-score [10]
AGTATGAGGTTAAGATCAGGGAAACAGAATACAT | 1.71 | 2.36 | 0.00803 | 1.84 | 0.314 | 3.08 | 1.76 | 1.45 | 0.773 | 1.12
CGTCCAAGGTCATCGGAGGTCAGTGAAGACAGAT | 8.01 | 7.87 | 5.77 | 6.23 | 1.29 | 5.95 | 5.99 | 5.91 | 2.4 | 4.7
ATCTCTAGGTAAGACTCAGTTCAGCGAAGAACGC | 0.373 | 0.369 | 0.471 | 0.111 | 0.684 | 0.278 | 0.231 | 0.241 | 0.0173 | 0.278
GCTTCTAGGTCAACTGATGGTCAGCTAAAGCTCG | 4.49 | 3.12 | 0.562 | 2.48 | 1.06 | 4.69 | 6.35 | 5.64 | 3.01 | 5.05
ATACCAAGGTGATCGTGAGGTCGTTGATACTAAC | 1.86 | 1.35 | 0.615 | 1.5 | 0.284 | 1.67 | 0.613 | 0.439 | 0.0505 | 0.47
AGTCAAAGCTCATCTAGGTAACGTAAGATATGCT | -0.387 | -0.578 | -0.275 | -0.318 | -0.689 | 0.0609 | 0.604 | 0.302 | -0.0105 | 0.0855
TAGCCTAGGTCATTGGGCCAGTACAGTACGCATC | 4.4 | 3.61 | 1.04 | 2.35 | 0.354 | 3.83 | 3.38 | 3.78 | 0.72 | 2.63
TAGCCTAGGTCAGATCGGGCCATTATACGCTATA | 2.53 | 1.3 | -0.125 | 1.07 | -0.132 | 1.55 | 0.711 | 0.523 | -0.272 | 0.0184
TATACAGGGTCAAAGGCCAGATTACGAATGTCGA | 7.37 | 6.22 | 2.78 | 4.95 | 2.24 | 6.15 | 8 | 7.46 | 5.15 | 7.09
TCTACAGGGTCAAAGGCCAGAGTACGAATGTCGA | 7.34 | 4.67 | 0.313 | 4.11 | 0.605 | 5.99 | 7.62 | 7.12 | 5.3 | 6.93
TATACAGGGTCAAAGGCCAGAGTACGAATGTCGA | 7.35 | 6.25 | 2.5 | 4.96 | 1.86 | 6.57 | 8.48 | 7.61 | 5.77 | 7.93
CAAACTAGGTCACCGGAAGGTCAAAGGCCGCATG | 6.24 | 5.81 | 4.23 | 5.17 | 1.01 | 6.34 | 9.9 | 7.75 | 6.27 | 7.97
